# Source: PubChem BioAssay AID504333 (National Center for Advancing Translational Sciences (NCATS), 2011)
# Screen size: about 360,000 compounds; about 16,000 (4.4%) were called active. Entries that show only a call come without a potency. Roughly 9% stayed inconclusive and do not appear here. This is one part of a sample in which actives are shown more often than they occur. Calls follow the shape of the dose curve; as a rule, active = well fitted inhibition curve with a large enough effect; inconclusive = small, poorly fitted or top-dose-only effect; inactive = no such curve, though single readings can be large or run the other way.
# Molecular target: Bromodomain adjacent to zinc finger domain protein 2B (Homo sapiens) (UniProt Q9UIF8)
# Assay: qHTS Assay for Inhibitors of BAZ2B; also: nearly all actives have a fitted effect of over 60% in size
# Conditions: AlphaScreen BAZ2B-H3K14Ac peptide displacement; series mostly up to 114 µM
# Outline: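 Compounds, titrated to a top concentration of 110 uM, were incubated 30 min at room temperature with preformed BAZ2B/acetyl-K14 H3 peptide complex (50 nM each). Proximity signal was measured by AlphaScreen after 20 min with beads.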
# Potency is read from the fitted curve at half-maximal effect.
# Bromodomain adjacent to zinc finger domain protein 2B (Homo sapiens), sequence (Q9UIF8 whole entry, looked up, the tested form may be a part): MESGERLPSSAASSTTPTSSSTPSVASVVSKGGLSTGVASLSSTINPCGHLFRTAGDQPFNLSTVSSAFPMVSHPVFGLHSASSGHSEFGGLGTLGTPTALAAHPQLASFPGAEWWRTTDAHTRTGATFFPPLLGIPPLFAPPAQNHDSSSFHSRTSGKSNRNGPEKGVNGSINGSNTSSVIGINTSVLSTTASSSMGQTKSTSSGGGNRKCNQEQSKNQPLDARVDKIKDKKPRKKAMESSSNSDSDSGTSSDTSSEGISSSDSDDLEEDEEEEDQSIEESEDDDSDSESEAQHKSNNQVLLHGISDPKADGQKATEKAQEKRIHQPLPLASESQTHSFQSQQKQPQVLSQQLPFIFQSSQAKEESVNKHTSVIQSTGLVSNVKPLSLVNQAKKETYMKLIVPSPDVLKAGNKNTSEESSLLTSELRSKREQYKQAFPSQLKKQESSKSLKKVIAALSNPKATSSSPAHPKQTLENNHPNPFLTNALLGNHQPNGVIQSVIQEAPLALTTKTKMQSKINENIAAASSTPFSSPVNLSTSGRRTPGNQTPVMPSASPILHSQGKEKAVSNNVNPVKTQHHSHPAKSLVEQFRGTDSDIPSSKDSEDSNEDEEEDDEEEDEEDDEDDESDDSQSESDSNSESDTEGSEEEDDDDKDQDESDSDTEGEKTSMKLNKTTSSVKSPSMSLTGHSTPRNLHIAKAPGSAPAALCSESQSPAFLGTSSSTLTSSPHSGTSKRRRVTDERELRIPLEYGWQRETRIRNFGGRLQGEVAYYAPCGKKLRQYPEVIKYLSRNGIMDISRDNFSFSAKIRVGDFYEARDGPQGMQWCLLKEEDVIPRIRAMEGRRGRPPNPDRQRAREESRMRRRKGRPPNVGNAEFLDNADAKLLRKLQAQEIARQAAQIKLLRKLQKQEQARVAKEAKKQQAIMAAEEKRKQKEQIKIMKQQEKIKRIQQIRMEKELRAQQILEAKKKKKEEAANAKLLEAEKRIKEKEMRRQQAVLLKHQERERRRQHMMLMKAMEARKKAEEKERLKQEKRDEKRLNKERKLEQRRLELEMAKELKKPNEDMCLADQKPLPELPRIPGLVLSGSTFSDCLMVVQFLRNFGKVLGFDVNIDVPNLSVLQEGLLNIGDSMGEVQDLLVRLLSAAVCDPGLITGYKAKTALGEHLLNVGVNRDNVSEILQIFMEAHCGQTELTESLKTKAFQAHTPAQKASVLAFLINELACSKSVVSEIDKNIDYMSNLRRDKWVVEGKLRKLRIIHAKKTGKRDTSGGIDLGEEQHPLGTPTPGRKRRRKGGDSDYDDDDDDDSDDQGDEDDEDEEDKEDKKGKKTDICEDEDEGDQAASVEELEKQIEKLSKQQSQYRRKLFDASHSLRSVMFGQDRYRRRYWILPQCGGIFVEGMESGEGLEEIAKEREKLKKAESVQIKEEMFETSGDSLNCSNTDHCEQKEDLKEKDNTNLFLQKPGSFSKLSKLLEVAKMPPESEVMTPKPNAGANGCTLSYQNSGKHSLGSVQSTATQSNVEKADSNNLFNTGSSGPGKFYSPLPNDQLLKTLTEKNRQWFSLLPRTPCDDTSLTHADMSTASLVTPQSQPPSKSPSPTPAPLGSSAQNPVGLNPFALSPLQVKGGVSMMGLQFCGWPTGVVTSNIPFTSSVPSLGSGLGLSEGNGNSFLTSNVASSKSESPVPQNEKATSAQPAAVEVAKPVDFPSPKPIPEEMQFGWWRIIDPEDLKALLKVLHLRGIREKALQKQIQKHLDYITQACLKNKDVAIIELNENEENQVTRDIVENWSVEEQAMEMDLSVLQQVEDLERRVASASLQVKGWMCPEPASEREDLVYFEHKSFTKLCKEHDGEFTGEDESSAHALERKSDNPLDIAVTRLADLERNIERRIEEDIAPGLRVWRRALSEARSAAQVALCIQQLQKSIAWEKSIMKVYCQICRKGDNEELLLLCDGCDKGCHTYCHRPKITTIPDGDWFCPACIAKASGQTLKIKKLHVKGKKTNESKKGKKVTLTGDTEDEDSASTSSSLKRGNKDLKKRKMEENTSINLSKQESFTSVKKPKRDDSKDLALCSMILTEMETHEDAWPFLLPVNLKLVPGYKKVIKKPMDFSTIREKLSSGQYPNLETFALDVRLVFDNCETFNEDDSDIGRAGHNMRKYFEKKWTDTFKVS
row,Compound,Potency
1,COc1ccccc1C(c1nnnn1CC1CCCO1)N1CCN(c2ccccc2)CC1 (stereo unspecified),56.2 µM (active)
2,CCOc1ccccc1N(C)C(=O)c1cc2c(s1)-c1ccccc1OC2,inactive
3,Cc1ccccc1OCCSc1nc2ccc(NC(=O)c3ccco3)cc2s1,inactive
4,CCc1ccc(C2CC(=O)c3c([nH]c(C(=O)OCc4ccc(C)cc4)c3C)C2)cc1 (stereo unspecified),inactive
5,O=C(CSc1oc(-c2ccco2)nc1S(=O)(=O)c1ccccc1)c1ccc(Cl)cc1,inactive
6,CC(C)CC(=O)N1CCN(Cc2ccccc2Br)CC1,50.1 µM (active)
7,COc1ccc(CCNC(=O)CCCn2c(=O)c3ccccc3n(Cc3ccc(C)cc3)c2=O)cc1OC,inactive
8,Cc1c(Cl)cccc1NC(=O)CCS(=O)(=O)c1ccc2c(c1)oc(=O)n2C,inactive
9,O=C(NCCc1ccccc1)c1ccc2c(c1)N(Cc1ccccc1)C(=O)c1ccccc1S2(=O)=O,inactive
10,Cc1c(Cl)cccc1NC(=O)C1CCCN(C(=O)c2cnn(-c3ccccc3)c2-n2cccc2)C1 (stereo unspecified),inactive
11,CC(=O)N1CCN(CC(=O)Nc2ccc(C)c(F)c2)CC1,44.7 µM (active)
12,O=C(NC1(C(F)(F)F)N=C(c2ccccc2)N(C2CCCCC2)C1=O)c1ccccc1F (stereo unspecified),inactive
13,COc1ccccc1CNC(=O)CCn1c(=O)c2ccccc2n(CC(=O)Nc2ccc(Br)cc2F)c1=O,inactive
14,Oc1ccc(Br)cc1C=Nc1ccc2[nH]ncc2c1,inactive
15,Cc1ccc(NC(=O)c2ccc(CN3CC(=O)N4CCCCC4C3=O)cc2)c(Cl)c1 (stereo unspecified),inactive
16,O=c1n(Cc2cccc(C(F)(F)F)c2)c2ccccc2c2nc(-c3ccccc3)nn12,inactive
17,COc1ccccc1CNC(=O)C(=O)NCC(c1ccco1)S(=O)(=O)c1ccc(F)cc1 (stereo unspecified),inactive
18,O=C(CCN1CCN(c2ccccc2)CC1)NNC(=S)Nc1ccccc1,inactive
19,CC1CCN(c2oc(-c3ccccc3F)nc2C#N)CC1,14.1 µM (active)
20,COc1cc(OC)cc(C(=O)NCCc2csc3nc(-c4ccccc4F)nn23)c1,inactive
21,COc1cc(Cl)c(S(=O)(=O)N2CCN(Cc3ccc4c(c3)OCO4)CC2)cc1Cl,inactive

row,Compound,Potency
1,Cc1ccccc1CNC(=O)C(=O)NCC(c1cccs1)S(=O)(=O)c1cccs1 (stereo unspecified),inactive
2,O=c1cc(CSc2ncn[nH]2)[nH]c2ccc(F)cc12,inactive
3,Cc1cc(C)c2sc(NC(=O)c3ccc(S(=O)(=O)N4CCCC4)cc3)nc2c1,inactive
4,Cc1cccc(N=Nc2c(C)[nH]n(-c3ccccc3)c2=O)c1,3.16 µM (active)
5,CCC(=O)N1CCc2cc(Br)cc(S(=O)(=O)CCC(=O)N3CCN(c4ccc(F)cc4)CC3)c21,inactive
6,Cc1cc(C(=O)OCC(=O)NCc2ccco2)c(C)n1-c1ccccc1,inactive
7,CCOc1ccc(-n2c(SCC(=O)NCc3ccccc3)nc3n[nH]c(C)c3c2=N)cc1,inactive
8,O=C(NCc1ccccc1)c1cccc(NC(=O)N2CCSc3ncccc32)c1,inactive
9,COc1ccc(NC(=O)CCCN2C(=O)CCn3nc(-c4cn(C)c5ccccc45)cc32)cc1OC,inactive
10,CCOc1ccc(S(=O)(=O)NCCCn2ccnc2)cc1NC(C)=O,inactive
11,COc1cccc(NC(=O)CSC2=Nc3ccccc3C3=NC(CC(=O)NC4CCCCC4)C(=O)N23)c1 (stereo unspecified),inactive
12,COc1ccc(S(=O)(=O)N(CC(=O)N/N=C/c2ccccc2C(=O)O)c2ccccc2OC)cc1,inactive
13,COc1cc(CN(CC2CCCO2)C(=O)c2ccccc2F)cc(OC)c1OC (stereo unspecified),inactive
14,Cn1cccc1/C=C1\SC(=S)N(NC(=O)c2ccc(Cl)cc2)C1=O,12.6 µM (active)
15,CC1=Nc2cc(C(=O)N3CCC(C)CC3)ccc2Sc2ccc(Cl)cc21,inactive
16,Cc1ccc(N=C2NC(=O)/C(=C/C=C/c3ccco3)S2)cc1C,44.7 µM (active)
17,CC(C)(C)C(=O)OCc1nc(-c2ccc(O)c(O)c2)cs1,56.2 µM (active)
18,CC1CCN(S(=O)(=O)c2ccc3c(c2)N(CC(=O)NCCc2ccccc2)C(=O)CO3)CC1,inactive
19,CCC(CC)C(=O)N1CCc2cc(OC)c(OC)cc2C1COc1ccc(F)cc1 (stereo unspecified),inactive
20,CC1CC(C)CN(CC(=O)Nc2ccc(S(N)(=O)=O)cc2)C1 (stereo unspecified),inactive
21,Cc1ccc(Oc2ccc(N)cc2)cc1,31.6 µM (active)

row,Compound,Potency
1,COc1ccc(C(=O)/C=C/c2ccc(-c3ccccc3)cc2)cc1CSCC(=O)O,inactive
2,CC1=CC(C)(C)Nc2ccc(OC(=O)C(Cc3ccccc3)N3C(=O)C4CCCCC4C3=O)cc21 (stereo unspecified),inactive
3,CCOC(=O)CCc1c(C)c2ccc(OCc3nn[nH]n3)c(C)c2oc1=O,inactive
4,Cc1cc(C)cc(NC(=O)CCS(=O)(=O)c2cc3c4c(c2)CCN4C(=O)CC3)c1,inactive
5,Cc1nnc(SCC(=O)NCc2ccccc2Cl)c2nn(-c3ccccc3)c(C)c12,inactive
6,O=C(Cc1ccc(S(=O)(=O)N2CCCC2)s1)NC1CCCCCC1,50.1 µM (active)
7,O=C(NCc1ccccc1)c1ccc2c(c1)nc1n2CCCCC1,inactive
8,OCc1cnc(SCc2ccc(F)cc2)n1Cc1ccc(F)cc1,inactive
9,COc1cc2c(=O)c(S(=O)(=O)c3ccc(C(C)C)cc3)cn(Cc3ccccc3C)c2cc1OC,inactive
10,Cc1oc2ncnc(N3CCOCC3)c2c1C(=O)NCCc1ccccc1,inactive
11,Cc1ccc(F)cc1S(=O)(=O)N1CCC(c2nc3ccccc3s2)CC1,inactive
12,Cc1oc(-c2ccccc2F)nc1CN1CCC(C(=O)NCCc2ccc(Cl)cc2)CC1,inactive
13,CC1(C(=O)NCCc2c[nH]c3ccccc23)C=CC2(CCCCC2)N1C(=O)c1ccccc1 (stereo unspecified),inactive
14,O=C1CCCC(O)=C1N=Nc1ccc2ncsc2c1,50.1 µM (active)
15,COc1ccc(Cn2ccnc2SCC(=O)NCc2ccco2)cc1,inactive
16,Cc1cc2nc(-c3ccc(NC(=O)c4cc5ccccc5o4)cc3)oc2cc1C,inactive
17,COc1ccc(-c2nnc(SCC(=O)Nc3ccc(C(C)C)cc3)nc2-c2ccc(OC)c(OC)c2)cc1OC,inactive
18,CCOc1ccc(C2C(C(=O)Nc3ccc(Cl)cc3)=C(C)Nc3nc(C(F)(F)F)nn32)cc1 (stereo unspecified),inactive
19,CC1CCC2(CC1)N=C(c1ccccc1)C(=O)N2CC(=O)Nc1ccc(F)c(Cl)c1 (stereo unspecified),inactive
